About 79,000 compounds went through this panel and 15% of them were active in at least one assay; those are over-represented in the sample as a whole. Activity calls are given as the source filed them. No stated cut-off is given here; in the data, active means growth inhibition above about 70%; inactive means the rest.
Assays:
[1] = NCI Yeast Anticancer Drug Screen. Data for the rad50 strain (AID 155);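 further: 0% = growth of vehicle-only cultures of the same strain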; details: S. cerevisiae rad50 strain growth inhibition; at 50.0 µM; active compounds read high
In short: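 Readout: growth inhibition relative to vehicle-treated cultures. Compound exposure was carried out in a genetically defined yeast strain deficient in DNA damage repair.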

[2] = NCI Yeast Anticancer Drug Screen. Data for the mec2-1 strain (AID 157); details: S. cerevisiae mec2-1 strain, at 50.0 µM, active compounds read high
In short: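 Yeast mec2-1 mutant treated with compound. Readout: growth inhibition vs vehicle controls.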

[3] = NCI Yeast Anticancer Drug Screen. Data for the sgs1 mgt1 strain (AID 161);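 further: 0% = growth of cultures given vehicle only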; details: S. cerevisiae sgs1 mgt1 strain, at 50.0 µM, active compounds read high
In short: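 Mutant yeast exposed to compound; growth scored against vehicle-only wells.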

[4] = NCI Yeast Anticancer Drug Screen. Data for the cln2 rad14 strain (AID 165);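 further: 0% = growth equal to vehicle treated cultures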; details: S. cerevisiae cln2 rad14 strain, at 50.0 µM, active compounds read high
In short: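 cln2 rad14 yeast strain; compound exposure; growth inhibition read vs vehicle controls.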

[5] = NCI Yeast Anticancer Drug Screen. Data for the bub3 strain (AID 167); details: S. cerevisiae bub3 mutant strain, at 50.0 µM, active compounds read high
In short: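 Readout: yeast growth inhibition, expressed relative to vehicle-only wells. The test organism is a mutant strain from a panel with lesions in DNA repair or checkpoint genes.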

[6] = NCI Yeast Anticancer Drug Screen. Data for the mlh1 rad18 strain (AID 175); details: S. cerevisiae mlh1 rad18 strain growth inhibition; at 50.0 µM; active compounds read high
In short: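 Yeast w/ defined DNA-repair lesions; compound exposure; growth vs vehicle controls → % inhibition.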

Measured: growth inhibition

COc1ccc(/C=C(\C#N)c2ccccc2NC(C)=O)cc1
inactive: [1] 6.9% | [2] 7.4% | [3] -2.95% | [4] -42.8% | [5] -10.5% | [6] 19.8%

Nc1nc2c(c(-c3ccc(Cl)cc3)n1)CN(c1ccc(Br)cc1)C2=O
inactive: [1] 40.5% | [2] 0.8% | [3] -4.85% | [4] 12.7% | [5] -3.1% | [6] 11.9%

Cc1cc(Br)cc(C)c1NC(=O)C(=O)Nn1c(=S)[nH]c2ccccc2c1=O
inactive: [1] -8.55% | [2] -16.1% | [3] -6.15% | [4] 12.8% | [5] -8.2% | [6] 1.3%

COC1CCC(OC)(C(=O)NN)O1 (stereo not drawn)
inactive: [1] -22.9% | [2] -53.1% | [3] -9.45% | [4] 4.3% | [5] -57.2% | [6] -0.6%

CC(C)(C)C1=CC(=C2C(=O)C(=O)c3ccccc3C2=O)C=C(C(C)(C)C)C1=O
inactive: [1] -3.2% | [2] -22.2% | [3] -12.7% | [4] 6.85% | [5] 22.4% | [6] -21.5%

CC(Cc1cccc2ccccc12)(C(=O)O)C(=O)O
inactive: [1] 7.15% | [2] -4.1% | [3] 11.5% | [4] -14.2% | [5] -7.5% | [6] 0.05%

S=C(S)N(Cc1ccccc1)Cc1ccccc1
inactive: [1] 33.4% | [2] -3% | [3] 27.2% | [4] -0.7% | [5] 6.6% | [6] 36.5%

O=C(O)CNC(=O)CNC(=O)C(CCC(=O)OCc1ccccc1)NC(=O)OCc1ccccc1 (stereo not drawn)
inactive: [1] 27.2% | [2] 12.3% | [3] 14.4% | [4] 9.3% | [5] 6.2% | [6] 15.2%

COc1ccc(N2C(=O)C3c4[nH]c5ccccc5c4C4CCCCC4C3C2=O)cc1 (stereo not drawn)
inactive: [1] -3.4% | [2] 5.1% | [3] -7.15% | [4] 9.95% | [5] -1.05% | [6] -6.05%

CC(=O)c1ccc(N2C(=O)CC(NC3CCCCC3)C2=O)cc1 (stereo not drawn)
inactive: [1] -7.4% | [2] 7.1% | [3] 9.45% | [4] -2.15% | [5] 1.65% | [6] -17.4%

CC1(C)Cc2oc(=Nc3ccccc3)n(-c3ccccc3)c(=O)c2C1
inactive: [1] 9.95% | [2] 2.15% | [3] 1.9% | [4] -13.2% | [5] 4.6% | [6] 0.15%

COc1ccc(C(Cc2cc(OC)c(OC)cc2Br)NC=O)cc1OC (stereo not drawn)
inactive: [1] 0.3% | [2] 7.35% | [3] -7.55% | [4] -3.15% | [5] 5% | [6] 31.4%

Cn1c(=O)c2c(ncn2CCNC(c2ccccc2)c2cccc(Cl)c2)n(C)c1=O (stereo not drawn)
inactive: [1] 6% | [2] -8.05% | [3] 4.35% | [4] -8.3% | [5] 0.8% | [6] 12.8%

Cc1cc(NN)c2cc3c(cc2n1)OCO3
inactive: [1] 12.4% | [2] -2.6% | [3] 5.05% | [4] -46% | [5] -5.7% | [6] 24.1%

O=C(O)c1cc(=O)c2cc(Cl)ccc2[nH]1
inactive: [1] -15.5% | [2] -12.2% | [3] -17.1% | [4] -19% | [5] -9.9% | [6] -1.55%

CNCCN(C)Cc1ccccc1
inactive: [1] -17.4% | [2] -24.6% | [3] -3.8% | [4] 11% | [5] 10.7% | [6] -8.3%

CC(=O)OCC1C(=O)OCC1C(=O)N1Cc2cc3ccccc3nc2C1 (stereo not drawn)
inactive: [1] -10.6% | [2] -1.55% | [3] 13.7% | [4] -18.9% | [5] 31.2% | [6] -9.85%

COc1ccc(/C(Cl)=C(\C=O)c2ccc(OC)c(OC)c2)cc1OC
inactive: [1] 21.9% | [2] 4.5% | [3] -0.3% | [4] -17.1% | [5] -3% | [6] -13.1%

O=C1CSSCC(=O)NCCCN1
inactive: [1] 2.25% | [2] 1.15% | [3] -5.35% | [4] 0.8% | [5] 2.55% | [6] 28.2%

CC(CN1CCCCC1)SSC(C)CN1CCCCC1 (stereo not drawn)
inactive: [1] 41.8% | [2] 14.9% | [3] 27% | [4] -29.1% | [5] 11.5% | [6] 44.2%

CC12CC3C(CC1O2)C3(C)C (stereo not drawn)
inactive: [1] -30.2% | [2] -19.6% | [3] -32.8% | [4] 2.5% | [5] 1.35% | [6] -43.2%

CCCCN(CCCC)C(=N)c1cccc(OC)c1
inactive: [1] -7.9% | [2] -13.4% | [3] -7.35% | [4] -15.3% | [5] 2.75% | [6] -17.9%

COc1ccc(CN2COc3c(ccc4ccccc34)C2)cc1
inactive: [1] 36.1% | [2] 22.9% | [3] 31.1% | [4] 17.4% | [5] 12.6% | [6] 30.9%

CC1=NN(C)C(=O)C1
inactive: [1] 1.45% | [2] 3.3% | [3] 1.9% | [4] -0.4% | [5] -3.05% | [6] 9.25%

CCOC(=O)C1(c2ccccc2)CCNC(=O)CC1 (stereo not drawn)
inactive: [1] 7.65% | [2] 8.2% | [3] 16.2% | [4] -14.1% | [5] 13.5% | [6] 8.6%

O=C1c2ccccc2C(=O)N1CCCSc1ccc(F)cc1
inactive: [1] 32.8% | [2] -9.5% | [3] 28.4% | [4] 3.5% | [5] 15.3% | [6] 36.2%

OCCNCc1ccc2c(c1)OCO2
inactive: [1] -4.1% | [2] 3.85% | [3] -9.5% | [4] -4.85% | [5] -5.25% | [6] 1.4%

Nc1ncnc2scnc12
inactive: [1] 14.4% | [2] -0.55% | [3] -8.5% | [4] 0.9% | [5] -3.25% | [6] 1.65%

Cc1ccc(OC/C=C/c2ccc(C#N)cc2)cc1
inactive: [1] 2.55% | [2] 0.05% | [3] -4.15% | [4] -17.6% | [5] 1.8% | [6] -3%

O=C(O)CCCN1CCCCC1
inactive: [1] -22.1% | [2] -32.4% | [3] -30.2% | [4] -4.7% | [5] -63.9% | [6] 8.8%

N#CCCN(C1=NN(C(=O)CC(=O)Nc2ccccc2Cl)C(c2ccccc2)C1)c1ccc(Cl)cc1 (stereo not drawn)
inactive: [1] 28.4% | [2] 19.1% | [3] -10.1% | [4] 25.9% | [5] 16.1% | [6] 3.95%

C=C(C)C1Cc2c(cc(O)c3c(=O)c4c(oc23)C(O)Oc2cc(OC)c(OC)cc2-4)O1 (stereo not drawn)
inactive: [1] 9.15% | [2] -0.95% | [3] 0.9% | [4] -3.85% | [5] 2.85% | [6] 16.9%

CCCCCCNC(=O)/C(=C\c1ccc(Cl)cc1Cl)NC(=O)c1ccccc1
inactive: [1] -3.7% | [2] -17.8% | [3] -9.75% | [4] 33.1% | [5] -16.5% | [6] -9.6%

CC(=N\N)/C(C)=N/N=C(C)/C(C)=N/N=C(C)/C(C)=N/N=C(C)/C(C)=N/N
inactive: [1] 11.7% | [2] -7.8% | [3] 4.9% | [4] 13.7% | [5] -8.35% | [6] -14.4%

CCN(CC)CC#CCOc1ccc(/C=C/c2ccccn2)cc1
inactive: [1] 0.35% | [2] -13.4% | [3] 7.1% | [4] -14% | [5] 5.65% | [6] -21.4%

O=C1c2ccccc2C(=O)N1NC1=NCCN1
inactive: [1] -12.6% | [2] -13.3% | [3] -13.1% | [4] 11.8% | [5] 5.5% | [6] -1.8%

C=CC(C)c1cccc(C=O)c1O (stereo not drawn)
inactive: [1] 0.3% | [2] -7.3% | [3] -0.3% | [4] -32% | [5] 17.8% | [6] 15.2%

Oc1ccccc1-c1n[nH]c(=S)n1/N=C/c1ccc(-c2ccc(Br)cc2)o1
inactive: [1] -30.5% | [2] -19.2% | [3] -29.2% | [4] -4.35% | [5] -20.1% | [6] -42.9%

Reference: PubChem BioAssay (NCI)
